Source: PubChem (National Center for Advancing Translational Sciences (NCATS))
HCV inh: HCV inhibition; Huh7.5.1 HCVcc-Cre infection, luciferase reporter, 44 h; Potency, µM (highest dose often 41.8 µM), inactives show at the top dose activity change, negative = inhibition, most hits filed as inhibitors; 340,000 tested, 3.4% active; AID 651820; note: potency is the fitted concentration of half-maximal effect
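Cells seeded at 1,000/well and cultured 4 h, then compounds added followed by HCVcc-Cre virus (~0.5 moi). After 44 h further culture, luciferase substrate was added, plates held 15 min at room temperature, and luminescence read for 15 sec.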
HCMV antiviral: blocks human cytomegalovirus replication; AID 1259415; HFF cells, HCMV-luciferase reporter, 72 h; hits give low values; activity change, negative = inhibition, % at 57.5 µM; 410,000 tested, 4.5% active; in the data active = activity change below about -60%; inconclusive = no clear call, values can overlap the other calls; inactive = above about -39%
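Human foreskin fibroblasts infected with luciferase-reporter HCMV at MOI 1 PFU/cell, compounds at two doses. Luciferase measured 72 h post infection; normalized to buffer-only basal and Salinomycin (10uM) controls.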
Pf growth 48h: inhibits P. falciparum growth in the first generation, 48 h | 310,000 tested, 5.9% active | P. falciparum luciferase growth in erythrocytes, 48 h | Potency, µM (top dose mostly 28.7 µM), for the others: top-dose activity change, negative = inhibition, actives largely listed as inhibitors | AID 504832; note: potency is the fitted concentration of half-maximal effect
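Cell-based growth assay: transgenic P. falciparum expressing firefly luciferase, cultured in red cells within RPMI 1640 containing 0.5% w/v Albumax, 24 mM bicarbonate and gentamycin. A drop in luciferase activity indicates inhibition.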
Pf growth 96h: P. falciparum growth inhibition at 96 hour, primary screen for plastid delayed-death inhibitors; P. falciparum luciferase reporter growth, 96 h; Potency, µM (top dose mostly 28.7 µM), inactives show top-dose activity change, negative = inhibition, usual class: inhibitors; 320,000 tested, 6.9% active; note: potency is the fitted concentration of half-maximal effect
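P. falciparum expressing integrated firefly luciferase grown in erythrocytes (2% hematocrit, 0.05% parasitemia final) with compounds for 96 hours at 37 C, 5% CO2. Growth inhibition read as loss of luminescence after adding luciferase detection reagent.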
MARV entry inh: blocks Marburg virus binding to or entry into cells; Marburg virus pseudotyped entry inhibition, cell reporter; Potency, µM (series often up to 37.8 µM), without a hit: top-dose activity change, negative = inhibition, hits mostly inhibitors; 300,000 tested, 1.8% active; calls by dose curve; tested in HEK293 cells; note: potency is the fitted concentration of half-maximal effect
Lassa entry inh: inhibitors of Lassa virus binding or cell entry; Lassa virus pseudotype entry inhibition, cell reporter; Potency, µM (top dose mostly 37.9 µM), for inactives: at the highest dose activity change, negative = inhibition, usual class: inhibitors; 300,000 tested, 1.2% active; calls by dose curve; tested in HEK293 cells; note: potency is the fitted concentration of half-maximal effect; nearly all actives have a fitted effect of over 50% in size
The depositor's hits bear a star; ? = inconclusive; . = not tested or not shown; ! = not active in a repeat; [ ] = dose if it differs, or a comment. In the library only some 14% were active in any assay of this set; here they are far more common. Unless noted, calls come from the whole dose curve; as a rule, active = well fitted inhibition curve with a large enough effect; inconclusive = small, poorly fitted or top-dose-only effect, or another doubt; inactive = no such curve, though single readings can be large or run the other way. % is set by controls: 0 for no effect and ±100 for the full control effect.

SMILES	HCV inh	HCMV antiviral	Pf growth 48h	Pf growth 96h	MARV entry inh	Lassa entry inh
COc1ccc(C(=O)Nc2cccc3cccnc23)cc1OC	?	108.5	.	-13.5%	?	-9.6%
COc1ccc(CNC(=O)[C@H](C)N2C(=O)N3CCc4c([nH]c5ccccc45)[C@@]3(C)C2=O)cc1OC	3.55µM*	?	?	8.28µM*	.	.
COc1cccc(N(CC(=O)NC2CCCCC2)C(=O)CCC(=O)Nc2nccs2)c1	-27.0%	-16.7	?	11.7µM*	-20.4%[46.1 µM]	-3.2%
CN(C)S(=O)(=O)c1cccc(NC(=O)c2cccc(S(=O)(=O)N3CCCCCC3)c2)c1	7.94µM*	-61.4*	13.1µM*	4.65µM*	?	?
CCCOc1ccc(C(=O)N(Cc2cccs2)c2ccc(C)cc2)cc1	.	4.8	.	.	-6.7%[46.1 µM]	-19.5%[46.1 µM]
COCCNC(=O)C(c1ccc(F)cc1)N(C(=O)CCC(=O)Nc1ccccn1)c1ccc(C)cc1 (stereo not drawn)	6.5%	-24.3	-7.7%	1.31µM*	?	-9.8%[46.1 µM]
COCCNc1nc(-c2ccccc2)nc2ccccc12	?	-29.8	29.9%	-6.1%	?	?
Clc1cccc(-n2ncc3c(N4CCN(Cc5ccccc5)CC4)ncnc32)c1	.	1.4	.	.	.	0.3%[46.1 µM]
C=CCn1c(C)cc(C(=O)CSc2nc3ccccc3c(=O)[nH]2)c1C	7.4%	-36.6	-40.2%	?	?	?
CCCCNC(=O)CC1N=C2c3ccccc3N=C(SCC(=O)Nc3ccccc3OC)N2C1=O (stereo not drawn)	1.9%	-3.2	10.4µM*	63.9%	?	4.4%
Cc1ccc(C(=O)Nc2cccc(NC(=O)c3ccc(C)c([N+](=O)[O-])c3)n2)cc1[N+](=O)[O-]	?	-9.0	1.65µM*	?	?	?
CC(=O)c1cccc(NC(=O)C2(C)Cc3c(-c4ccccc4)ccnc3O2)c1 (stereo not drawn)	.	-16.0	.	.	.	.
O=C(Nc1cc(SCCO)cc([N+](=O)[O-])c1)c1ccco1	-16.0%	-21.6	19.0%	9.2%	?	-19.9%
Cc1nn(-c2ccccc2)c2nc(N)c(C#N)c(-c3ccc(C(C)(C)C)cc3)c12	14.6%	22.0	?	4.65µM*	.	.
COc1ccc(C(=O)N2CCc3ccc(NC(=O)c4ccccn4)cc3C2)cc1F	11.2µM*	-89.5*	?	-10.8%	.	.
CN(CCCNC(=O)c1cc2c(Cl)nc3ccccc3c2s1)Cc1ccccc1	12.6µM*	?	3.29µM*	?	10µM*	?
CC1CCCN(C(C(=O)NC2CCCCC2)c2cc3c(cc2[N+](=O)[O-])OCO3)C1 (stereo not drawn)	?	-19.0	?	0.9%	28.7%	?
COc1ccc(CCNC(=O)c2ccc(CNS(=O)(=O)c3ccc(C(C)(C)C)cc3)cc2)cc1OC	?	49.5	?	13.1µM*	-0.9%	-16.1%
CN1CCN(c2cc(-c3ccccc3)nc3cc(-c4ccc(F)cc4)nn23)CC1	?	-29.8	.	-9.2%	?	?
CCCn1c(=O)sc2cc(NC(=O)c3ccccc3OCC)ccc21	.	-23.5	.	.	?	7.5%[46.1 µM]
Cc1nc(CC(=O)NNS(=O)(=O)c2cccc(Cl)c2Cl)cs1	18.1%	2.7	.	.	0.7%	0.0%
Cc1c(CCOC(=O)C2C3CC4CC(C3)CC2C4)sc[n+]1CC(=O)c1ccc(Br)cc1 (stereo not drawn)	?	-102.8*!	?	?	?	-22.6%
CC(=O)Nc1c(Cl)c(Cl)c2c(c1Cl)C(=O)c1cc(Cl)ccc1-2	?	24.0	.	.	14.7%	3.3%
C[C@H](CO)N1C[C@H](C)[C@@H](CN(C)S(=O)(=O)c2cccc(C#N)c2)OCc2cn(nn2)CCCC1=O	.	-12.7	.	.	.	.
CC1CCC(NC(=O)CSc2ccc(S(=O)(=O)N(C)C)cn2)CC1 (stereo not drawn)	-2.6%	-21.2	?	?	.	.
COc1cc2ncc(S(=O)(=O)c3ccccc3)c(N3CCCC(C)C3)c2cc1OC (stereo not drawn)	11.2µM*	-21.2	?	11.0%	.	.
O=C1CCCc2[nH]c(=O)c(-c3nc(-c4cccc([N+](=O)[O-])c4)cs3)cc21	.	-15.8	.	.	-0.1%[46.1 µM]	0.0%[46.1 µM]
COc1ccc(C(=O)Nc2cccc(NC(=O)c3ccc(OC)c(OC)c3)n2)cc1OC	?	76.9	10.4µM*	-14.6%	.	.
Cc1ccc(C2=Nc3ccccc3N(CC(=O)NCc3ccccc3Cl)C(=O)C2)cc1C	.	85.8	.	.	.	?
Cc1ccc(-c2cnc(C3CC3)o2)cc1S(=O)(=O)Nc1ccccc1	?	.	?	14.7µM*	.	.
